High-throughput results (PubChem BioAssay)
Rab9 prom act: activates the Rab9 promoter; Huh7 Rab9 promoter-luciferase reporter, luminescence, 24 h; Potency, µM (series often up to 9.22 µM), for inactives: at the highest dose activation, negative = inhibition, usual class: activators; 320,000 tested, 2.8% active; AID 485297; further: % of control where 0% means no effect; nearly all actives have a fitted effect of over 60% in size
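Cells were plated at 1500 per well in reduced-serum medium with 10% FBS and left 2 h. Compound in DMSO was then added for 24 h at 37 °C. Reporter signal was read by luminescence after 10 min with luciferase detection reagent.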
FLuc modulator: counter-screen for miR-21 project: firefly luciferase inhibitors or activators. AID 588342. purified FLuc, Km substrates, luminescence inhibition. 360,000 tested, 6.9% active. Potency, µM (top dose mostly 57.5 µM), for inactives: at the highest dose activity change, negative = inhibition, most hits filed as inhibitors. P08659;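 further: plate controls were vehicle for no effect and reference inhibitor for full effect; nearly all actives have a fitted effect of over 55% in size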
Target sequence (P08659 whole entry, looked up): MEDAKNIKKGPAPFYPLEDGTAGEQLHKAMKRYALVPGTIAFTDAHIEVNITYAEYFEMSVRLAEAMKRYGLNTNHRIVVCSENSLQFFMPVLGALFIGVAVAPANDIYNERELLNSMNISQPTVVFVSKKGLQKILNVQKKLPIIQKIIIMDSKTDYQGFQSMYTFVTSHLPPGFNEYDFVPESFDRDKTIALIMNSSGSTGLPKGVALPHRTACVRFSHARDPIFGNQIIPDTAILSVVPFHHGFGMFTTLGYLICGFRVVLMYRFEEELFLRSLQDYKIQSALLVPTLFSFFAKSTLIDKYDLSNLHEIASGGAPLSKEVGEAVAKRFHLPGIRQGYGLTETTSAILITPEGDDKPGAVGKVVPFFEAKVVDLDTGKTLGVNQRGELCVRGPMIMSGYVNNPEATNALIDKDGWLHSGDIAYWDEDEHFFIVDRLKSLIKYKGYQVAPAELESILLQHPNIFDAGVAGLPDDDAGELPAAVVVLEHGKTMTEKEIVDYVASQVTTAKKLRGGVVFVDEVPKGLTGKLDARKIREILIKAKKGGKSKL
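Biochemical qHTS of compounds, final roughly 60 µM downward over six points, against 10 nM purified firefly luciferase using Km concentrations of substrates (10 uM D-luciferin, 10 uM ATP) in Tris acetate pH 7.5 buffer; luminescence output.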
ELG1 genotox: induces genotoxicity in HEK293T cells with luciferase-tagged ELG1 | HEK293T ELG1-luciferase reporter, luminescence, 16 h | Potency, µM (series often up to 46 µM), without a hit: at the top dose activity change, positive = activation, actives largely listed as activators | 330,000 tested, 1.3% active; further: % of control where 0% means no effect; nearly all actives have a fitted effect of over 60% in size
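DMSO vehicle served as control against compound-treated ELG1-luciferase HEK293T cells; exposure lasted 16 hr at 37 °C and 5% CO2, followed by ONE-Glo luminescence detection after 30 min.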
SMN2 splice up: enhancers of SMN2 splice variant expression; HEK293 SMN2-luciferase splicing reporter, luminescence, 30-36 h; Potency, µM (titrated, usually from 46.1 µM), for inactives: at the top dose activity change, positive = activation, usual class: activators; 210,000 tested, 2.8% active; AID 1458; further: % of control where 0% means no effect; nearly all actives have a fitted effect of over 55% in size
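HEK293 cells carry an SMN2 […]–luciferase reporter in which exon 7 inclusion puts luciferase in frame. Cells were plated 10-12 h before compound addition, then incubated 30-36 h at 37C. ONE-Glo luminescence was read; sodium butyrate at 4.5 mM final served as control.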
NPC1 promoter act: activates the NPC1 promoter. Huh7 NPC1 promoter luciferase reporter, 24 h. Potency, µM (doses to about 9.22 µM), inactives show at the top dose activation, most hits filed as activators. 320,000 tested, 2.4% active; further: % of control where 0% means no effect; nearly all actives have a fitted effect of over 60% in size
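Stable NPC1-promoter luciferase Huh7 line; cpd (DMSO) 24 h, 37 °C, 5% CO2; Amplite luciferase reagent 10 min RT; luminescence readout. qHTS format.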
p53 reactivation: re-activators of mutant p53 | H1299 p53-A138V BP100-luciferase reporter, luminescence, 24 h | Potency, µM (top dose mostly 92.2 µM), inactives show at the top dose activity change, positive = activation, most hits filed as activators | 320,000 tested, 0.063% active | AID 504706; further: % of control where 0% means no effect; nearly all actives have a fitted effect of over 45% in size
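p53-null H1299 cells stably carrying temperature-sensitive p53-A138V and a BP100-luciferase reporter were pinned with compounds (4-point, 1:5 series) and held 24 hrs at 37 deg C. Luminescence was read 10 min after detection reagent.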
Active calls of the source: *; ? = inconclusive; · = no result shown; [ ] = remark or other dose. Hits are enriched below; roughly 7.4% of the tested compounds scored in any of these assays. The call rests on the fitted dose curve; in most records, active means well fitted curve in the direction sought with a large enough effect; inconclusive means small, poorly fitted or top-dose-only effect, or another doubt; inactive means no such curve, though single readings can be large; an effect the other way counts as inactive or inconclusive. Potency means the concentration at half of the fitted maximal effect.

SMILES	Rab9 prom act	FLuc modulator	ELG1 genotox	SMN2 splice up	NPC1 promoter act	p53 reactivation
O=C(O)c1cc2ccccc2c(Cc2cc3ccccc3c(C(=O)O)c2O)c1O (tested in a mixture with another compound)	·	·	·	4%[20.6 µM]	·	·
O=C1OC2(c3cc(Br)c(O)c(Br)c3Oc3c2cc(Br)c(O)c3Br)c2c(Cl)c(Cl)c(Cl)c(Cl)c21	·	·	·	-17%	·	·
COc1cccc(NC(=O)COC(=O)c2ccc(C)c(S(=O)(=O)N3CCCCC3)c2)c1	3%	1%	-2%	·	0%	-7%
COC(=O)c1cccc(NC(=O)c2nn(C(C)C)c(=O)c3ccccc23)c1	-1%	-1%	9%	-12%	18%	0%
O=C(Nc1ccc(-c2nnco2)cc1)c1ccccc1	15%	?	?	20%	28%	15%
Cc1ccc(NC(=O)c2ccc(NS(=O)(=O)c3cccc4cccnc34)cc2)cc1	-3%[1.84 µM]	17µM*	-2%	·	-4%	-5%
COc1ccccc1Cc1nc(-c2ccc(Br)o2)no1	12%	19µM*	9%	8%	16%	18%
Cc1ccc(NC(=S)NNC(=O)c2ccco2)cc1	?	?	1%	11µM*	-1%	?
COc1cccc(-c2nc(-c3ccc(NC(=O)Cc4ccccc4OC)cc3)no2)c1	-6%	?	-18%	15%	0%	-8%
c1ccc2c(c1)NC1(CCCCC1)n1c-2nc2ccccc21	28%	21µM*	?	25%	?	?
CCOc1ccc(NC(=O)COC(=O)Cc2ccsc2)cc1	·	·	-1%	·	·	8%
COc1cc(Cl)ccc1OCc1cc(C(=O)N(C)CC2CCCCO2)no1 (centres undefined)	4µM*	19µM*	?	·	3.5µM*	?
COC(=O)C1(CC(C)C)C=C2C(=C(C(C)C)C(=O)C2C)CN1 (centres undefined)	·	·	·	-16%	·	·
CSc1ccc(C2c3[nH]c4ccccc4c3CCN2C(=O)c2ccnn2C)cc1 (centres undefined)	3.5µM*	11µM*	16%	·	11%	3%
CCCCCOc1c(Cl)cc(C(=O)N(Cc2ccc(C)o2)C2CCS(=O)(=O)C2)cc1Cl (centres undefined)	·	-7%	·	-26%	·	·
O=C(NCCc1ccccc1)C(=O)NC1CCCCC1	3.2µM*	-1%[2.3 µM]	11%	58%	3.5µM*	12%
O=C(/C=C/c1ccco1)NC(=S)Nc1ccccn1	2.8µM*	13µM*	15%	?	3.2µM*	?
COc1ccccc1OCC(=O)Nc1cccc(N(C)S(C)(=O)=O)c1	0%	17µM*	2%	14%	12%	2%
CCCCN(C(=O)/C=C/c1ccc(OC)cc1)C1CCS(=O)(=O)C1 (centres undefined)	-1%	-4%	-8%	·	0%	-4%
CC1=NOC(=O)/C1=C\c1ccc(-c2cc(Cl)ccc2Cl)o1	0%	?	-39%	22%	-16%	2%
O=c1oc2ccccc2cc1-c1csc(NN=C2CCCCC2)n1	?	13µM*	14%	?	?	?
Cc1cccc(N=C2NC(=O)/C(=C/c3cccn3C)S2)c1	14%	12µM*	16%	·	10%	4%
Cc1csc(=O)n1CC(=O)OCC(=O)Nc1ccc(F)c(F)c1	0%	1%	-1%	·	-6%	-2%
O=C(c1cn(-c2ccccc2)nc1-c1ccc(Cl)s1)N1CCOCC1	-8%	17µM*	2%	13%	-2%	-9%
COc1cc2nc(Nc3cccc(C)c3)nc(N)c2cc1OC	·	5.4µM*	·	7%	·	·
SMILES	Rab9 prom act	FLuc modulator	ELG1 genotox	SMN2 splice up	NPC1 promoter act	p53 reactivation
O=C(Nc1ccc(Cl)cc1)Nc1ccccc1C(=O)NCc1ccco1	7%	19µM*	18%	13%	5%	?
C[C@H]1[C@H](C)CC[C@]2(C(=O)O)CC[C@]3(C)C(=CC[C@H]4[C@]3(C)C[C@@H](O)C3[C@](C)(CO)[C@H](O)[C@@H](O)C[C@]34C)[C@H]12 (some centres undefined)	·	·	·	-7%[9.22 µM]	·	·
CC(C)(CNC(=O)c1sc2cc(Cl)ccc2c1Cl)N1CCOCC1	-4%	?	16µM*	·	0%	-3%
CC(C)c1ccc(CN(Cc2ccco2)c2cnc(S(C)(=O)=O)nc2C(=O)Nc2ccccc2)cc1	·	-2%	·	·	·	·
C(=C\c1nc(-c2ccccc2)no1)/c1ccccc1	0.56µM*	1.3µM*	?	10µM*	1.6µM*	·
Cc1cc(NS(=O)(=O)c2cn(C)nc2C)no1	0%	-2%	1%	·	3%	·
COc1ccc(C(=O)Nc2scc(-c3ccc(Cl)cc3Cl)c2C(N)=O)cc1	3.2µM*	4.8µM*	-1%	-9%	2.8µM*	24%
C/C(=N\Nc1nccnc1Cl)c1ccc(F)cc1	?	24µM*	?	·	?	?
NNC(=O)c1ccc(CSc2nc3ccccc3s2)cc1	16%	17µM*	7%	-3%	1%	-3%
CCOc1ccc(N(C(=O)CC(C)C)S(=O)(=O)c2ccc3c(c2)oc(=O)n3C)cc1	·	-9%	·	-9%	·	·
COc1ccc(C(=O)N2CCC(C(=O)Nc3ccccc3Cl)CC2)cc1	·	-2%	·	-6%	·	·
CC(C)(C)C(=O)O/N=C(\N)c1c(Cl)cccc1Cl	-2%	0%	-3%	·	0%	1%
COc1ccc(-c2nc(C#N)c(N3CCC(C(N)=O)CC3)o2)cc1	-2%	-13%	-3%	-9%	-3%	1%
COc1ccc(C2CC(=O)N(C)c3ccccc3S2)cc1 (centres undefined)	9%	24µM*	18µM*	17%	0%	2%
Cc1ccc(C)c(NC(=O)C(=O)NCC(c2cccnc2)N2CCN(c3ccc(F)cc3)CC2)c1 (centres undefined)	·	-9%	·	·	·	·
Oc1ccccc1/C=N/NC(=S)NC1CC2C=CC1C2 (centres undefined)	?	13µM*	?	·	?	21%
CCOC(=O)c1ccc(NC(=O)CCCn2c(=O)c3cccn3c3cccnc32)cc1	·	-7%	·	·	·	·
Cc1ccc(/C=C/C(=O)c2ccc(O)cc2)cc1	?	2.1µM*	17%	·	19%	11µM*
CC(C)(O)[C@H]1Cc2cc3ccc(=O)oc3cc2O1	3%[1.84 µM]	12µM*	?	·	?	?
CCOC(=O)c1nn(-c2ccccc2)cc1O	?	?	?	·	?	10%
CS(C)(=O)=O	·	·	·	-3%	·	·
